High-throughput results from PubChem.
Compounds with a hit are over-represented: about 8% of the library has one in this group of screens.
HCV inh – HCV inhibition. Huh7.5.1 HCVcc-Cre infection, luciferase reporter, 44 h. Potency, µM (titrated, usually from 41.8 µM), hits mostly inhibitors. hit rate 3.4% among 340,000; active means well fitted inhibition curve with a large enough effect; inconclusive means small, poorly fitted or top-dose-only effect, or another doubt; inactive means no such curve, though single readings can be large or run the other way
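After 44 h co-culture of compound, cells and HCVcc-Cre (~0.5 moi), substrate is added for 15 min at room temperature and luciferase measured over 15 sec. Cells were seeded at 1,000/well and pre-cultured 4 h.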
SARS PLpro yeast – SARS-CoV PLP inhibition in yeast | S. cerevisiae expressing SARS-CoV PLpro, growth rescue | Potency, µM (highest dose often 32.9 µM), most hits filed as activators | hit rate 0.19% among 330,000 | AID 485353; calls by dose curve; further: nearly all actives have a fitted effect of over 55% in size
HCMV antiviral – blocks human cytomegalovirus replication; HFF cells, HCMV-luciferase reporter, 72 h; stronger effect = lower value; activity change, negative = inhibition, % at 57.5 µM; hit rate 4.5% among 410,000; AID 1259415; in the data active means activity change below about -60%; inconclusive means no clear call, values can overlap the other calls; inactive means above about -39%
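Two-dose cell screen: HFF monolayers treated with compounds and infected with luciferase-expressing HCMV at 1 PFU/cell, 72 h at 37C, then lysed for luciferase measurement.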
FMDV antiviral – antivirals against foot and mouth disease virus; hit rate 1.2% among 410,000; FMDV antiviral cell-based qHTS; AID 1159524; Potency, µM (top dose mostly 57.9 µM), usual class: inhibitors; calls by dose curve; tested in HEK293T cells; further: read-out not given here; nearly all actives have a fitted effect of over 45% in size
Lassa entry inh – blocks Lassa virus binding to or entry into cells | Potency, µM (highest dose often 37.9 µM), hits mostly inhibitors | Lassa virus pseudotype entry inhibition, cell reporter | hit rate 1.2% among 300,000; calls by dose curve; tested in HEK293 cells; further: nearly all actives have a fitted effect of over 50% in size
MARV entry inh – Marburg virus entry inhibition. Potency, µM (top dose mostly 37.8 µM), most hits filed as inhibitors. AID 540276. Marburg virus pseudotyped entry inhibition, cell reporter. hit rate 1.8% among 300,000; calls by dose curve; tested in HEK293 cells
Of the large screens only hits and unclear results are named; the others gave an inactive call; ! = not confirmed by another sample.

CC(=O)c1cccc(NC(=O)CC2CCCC2)c1	none
COc1ccc(CNC(=O)Cn2c(=O)oc3cc(S(=O)(=O)N4CCC(C)CC4)ccc32)cc1	Lassa entry inh inconclusive, MARV entry inh 7.1µM (no result: HCV inh, SARS PLpro yeast)
CC(=C\c1ccco1)/C=C(\C#N)C(=O)NCCc1c[nH]c2ccccc12	HCV inh inconclusive, HCMV antiviral -73, MARV entry inh inconclusive
Cc1cccc(CNC(=O)c2cnn(-c3ncc(C)c(-c4cccs4)n3)c2C2CC2)n1	none (no result: HCV inh, SARS PLpro yeast, HCMV antiviral, Lassa entry inh, MARV entry inh)
CC(C)CCn1cnc2c(sc3nc4c(cc32)CSC(C)(C)C4)c1=O	HCMV antiviral -74
CN(C)CCCN(C(=O)c1ccc2ccccc2c1)c1nc2cc3c(cc2s1)OCO3	HCV inh inconclusive, HCMV antiviral -62, MARV entry inh inconclusive
Cc1ccc(NC(=O)c2nc(S(=O)(=O)Cc3ccccc3C)ncc2Cl)cc1C	HCV inh inconclusive, HCMV antiviral -98, FMDV antiviral 40µM, Lassa entry inh inconclusive, MARV entry inh inconclusive
Cc1ccc(Cn2c(=N)n(CC(O)COc3ccccc3)c3ccccc32)cc1 (stereo unspecified)	HCV inh inconclusive, Lassa entry inh inconclusive, MARV entry inh 16µM
O=C(Nc1ccccc1-c1nnc(SCc2ccc(Cl)cc2)o1)c1ccccc1	MARV entry inh inconclusive
CC(C)c1cc(NC(=O)CCl)on1	FMDV antiviral inconclusive (no result: Lassa entry inh, MARV entry inh)
CCCc1nc(SCC(=O)N2CCC(Cc3ccccc3)CC2)c2c(=O)n(C)c(=O)n(C)c2n1	HCV inh 10µM!, FMDV antiviral inconclusive (no result: Lassa entry inh)
Cc1nc(NC(=O)c2ccco2)sc1-c1csc(Nc2ccc(Cl)cc2Cl)n1	HCV inh inconclusive, HCMV antiviral -77 (no result: Lassa entry inh, MARV entry inh)
CCOC(=O)C1(CCOC)CCN(C/C=C/c2ccccc2OC)CC1	HCV inh 11µM, FMDV antiviral inconclusive (no result: SARS PLpro yeast, Lassa entry inh, MARV entry inh)
CC1CCCCN1Cc1c(O)ccc2c(=O)c(-c3ccccc3Cl)c(C(F)(F)F)oc12 (stereo unspecified)	MARV entry inh inconclusive (no result: HCV inh, SARS PLpro yeast)
c1ccc(-c2noc(-c3ccc4c(c3)OCO4)n2)nc1	HCV inh inconclusive, HCMV antiviral -81, Lassa entry inh 0.41µM, MARV entry inh inconclusive (no result: FMDV antiviral)
COc1ccc(N(Cc2nnc3n2CCCCC3)C(=O)Nc2cccc(C)c2)cc1Cl	none (no result: HCV inh, SARS PLpro yeast, MARV entry inh)
Nc1nonc1-n1nnc(C(=O)N/N=C/c2ccc(OCc3ccc(F)cc3)cc2)c1COc1ccccc1	HCV inh inconclusive, HCMV antiviral -73 (no result: Lassa entry inh, MARV entry inh)
CCC(C)(C)c1ccc(OCCCC[n+]2ccc(C)cc2)c(C(C)(C)CC)c1	HCV inh inconclusive, HCMV antiviral -97, FMDV antiviral inconclusive, Lassa entry inh inconclusive, MARV entry inh 21µM
CN=C1S/C(=C\c2ccc(SC)cc2)C(=O)N1C	HCV inh inconclusive, Lassa entry inh inconclusive
CN(N=O)c1ccc(C=C2C=Cc3ccccc32)cc1	Lassa entry inh inconclusive (no result: SARS PLpro yeast)
CC(C)(C)C(=O)CSc1nc2c(c(-c3cccs3)c1C#N)CCC2	HCV inh inconclusive
N#Cc1cccc(-c2cc(-n3ccnc3)ncn2)c1	none (no result: HCV inh, SARS PLpro yeast, HCMV antiviral, Lassa entry inh, MARV entry inh)
CCc1ccccc1NC(=O)Cn1c(=O)n(-c2ccc(C)cc2)c(=O)c2cc(OC)c(OC)cc21	none (no result: HCV inh, SARS PLpro yeast)
CC(=O)NCCNS(=O)(=O)c1ccc(C)c([N+](=O)[O-])c1	none
COc1ccc(C(OCC(O)CNC(C)c2ccccc2)c2ccc(OC)cc2)cc1 (stereo unspecified)	Lassa entry inh inconclusive, MARV entry inh 3.55µM
COc1ccc(O)c(C2=Nc3ccccc3N=C(c3ccccc3)C2)c1	FMDV antiviral 25µM!, MARV entry inh inconclusive
CCN(CCO)CCCC(C)Nc1ccnc2cc(Cl)ccc12 (stereo unspecified)	none (no result: HCV inh, SARS PLpro yeast, HCMV antiviral, Lassa entry inh, MARV entry inh)
O=C(CNC(=O)c1ccccc1)N/N=C/c1cccs1	HCMV antiviral inconclusive
Fc1ccccc1COc1ccc(Br)cc1CNCc1ccncc1	FMDV antiviral 31.6µM, MARV entry inh inconclusive
COc1ccc(NC(=O)CCCN(C)S(=O)(=O)c2ccc(C)cc2)cc1	HCV inh inconclusive, Lassa entry inh inconclusive, MARV entry inh inconclusive
COC(=O)c1cn(NC(=O)c2cc([N+](=O)[O-])ccc2F)c(=O)c2ccccc12	HCV inh inconclusive, HCMV antiviral -97, FMDV antiviral 32µM, Lassa entry inh inconclusive, MARV entry inh inconclusive
Cc1ccc(S(=O)(=O)C2(C(=O)Nc3ccc(Cl)c(C(F)(F)F)c3)CC2)cc1	none (no result: HCV inh, SARS PLpro yeast)
CCOCCCn1c(C)nc2c[n+](CC(=O)c3ccc4ccccc4c3)cc(Br)c21	none
Cc1ccccc1-c1nc2cc(N)ccc2o1	HCV inh inconclusive, Lassa entry inh inconclusive, MARV entry inh inconclusive
O=C(N[C@H]1CC[C@@]23CCCN2C(=O)CCC[C@H]3[C@H]1Cc1ccccc1)c1ccccc1	none (no result: HCV inh, SARS PLpro yeast, FMDV antiviral, Lassa entry inh, MARV entry inh)
Cc1cccc(C)c1OCC(O)CNC(C)c1ccccc1 (stereo unspecified)	HCV inh 12.6µM, Lassa entry inh inconclusive, MARV entry inh inconclusive
CCCCc1c(-c2ccccc2)ncn1CCc1ccccc1OC	HCMV antiviral -75, FMDV antiviral 25µM (no result: HCV inh, SARS PLpro yeast, Lassa entry inh, MARV entry inh)
CC(=O)OCC1OC(n2cnc3c(=O)[nH]cnc32)C(OC(C)=O)C1OC(C)=O (stereo unspecified)	none (no result: HCV inh, SARS PLpro yeast, HCMV antiviral, Lassa entry inh, MARV entry inh)
CCOC(=O)c1cc(-c2ccccc2)n(CCC(=O)Nc2ccc(Cl)c(C(F)(F)F)c2)c1C	FMDV antiviral 40µM (no result: HCV inh, SARS PLpro yeast, MARV entry inh)
COc1ccc(Cn2c(O)c(C=Nc3ccccc3)c3ccccc3c2=O)cc1	HCMV antiviral -63, Lassa entry inh inconclusive
O=C(C1CC1)N1CCc2cc(S(=O)(=O)N3CCCc4ccccc43)ccc21	HCMV antiviral -68, Lassa entry inh inconclusive
COc1ccc2nc(-c3cccc(N)c3)[nH]c2c1	Lassa entry inh 11.2µM, MARV entry inh 10µM
CCSc1ncc(Cl)c(C(=O)Nc2ccc(S(N)(=O)=O)cc2)n1	HCMV antiviral -85, MARV entry inh inconclusive
COc1ccc(NS(=O)(=O)c2ccc3c(c2)N(C(C)=O)CC(C)S3)c(OC)c1 (stereo unspecified)	HCV inh 11.2µM, HCMV antiviral -85.1 (no result: Lassa entry inh, MARV entry inh)
CCOC(=O)C1=CCC(c2ccccc2)N(S(=O)(=O)c2ccc(C)cc2)[C@H]1CC (stereo partly specified)	none (no result: HCV inh, SARS PLpro yeast, Lassa entry inh, MARV entry inh)
CN(C)c1ccc(/C=N/O)cc1	none
O=C1C=C(c2cccc(Cl)c2O)C[C@@H](c2ccc(Cl)cc2)C1	HCV inh inconclusive (no result: Lassa entry inh, MARV entry inh)
Cc1ccc(C(=O)N/N=C(/CC(=O)c2cccs2)C(F)(F)F)cc1	HCMV antiviral -86, Lassa entry inh inconclusive, MARV entry inh inconclusive
O=C(CSc1nc(C2CC2)nc2ccccc12)N1CCCCC1	MARV entry inh inconclusive
O=C(CSc1nc2nccnc2c(=O)n1CCc1c[nH]c2ccccc12)Nc1ccc(F)cc1	HCMV antiviral -63 (no result: HCV inh, SARS PLpro yeast, MARV entry inh)
COc1ccccc1N(C(=O)c1cncc(Br)c1)c1nc(-c2ccc(C)cc2)cs1	HCV inh inconclusive
